# According to PubChem BioAssay:
# “And” between values parts separate entries of the source, which are not always exact repeats. Identical values can stand only once. Values without a mark were called inactive. The source made the active and inactive calls. Unless noted, no stated cut-off is given here; in the data, active means inhibition above about 33%; inactive means the rest.
# Assays:
# [1] = StAR promoter reporter inhibitors, counter-screen for LRH-1 inverse agonist project, cell-based, luminescence, high throughput (AID 651611; in the data active means inhibition above about 28%); details: StAR promoter luciferase reporter counterscreen, at 3.6 µM, stronger effect = higher value
# [2] = biological target: Nuclear receptor subfamily 5 group A member 2 (Homo sapiens) (UniProt O00482); assay: NR5A2 activity suppression in reporter cells – cell-based, luminescence, confirmation (AID 651613; in the data active means inhibition above about 42%;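 further: HEK293T cells co-transfected with LRH-1 and StAR promoter luciferase reporter; 0% = vehicle wells and 100% = parental cells lacking receptor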); details: cell-based LRH-1 luciferase reporter, inverse agonism; at 3.6 µM; stronger effect = higher value
# Chain of Nuclear receptor subfamily 5 group A member 2 (Homo sapiens) (O00482 whole entry, looked up): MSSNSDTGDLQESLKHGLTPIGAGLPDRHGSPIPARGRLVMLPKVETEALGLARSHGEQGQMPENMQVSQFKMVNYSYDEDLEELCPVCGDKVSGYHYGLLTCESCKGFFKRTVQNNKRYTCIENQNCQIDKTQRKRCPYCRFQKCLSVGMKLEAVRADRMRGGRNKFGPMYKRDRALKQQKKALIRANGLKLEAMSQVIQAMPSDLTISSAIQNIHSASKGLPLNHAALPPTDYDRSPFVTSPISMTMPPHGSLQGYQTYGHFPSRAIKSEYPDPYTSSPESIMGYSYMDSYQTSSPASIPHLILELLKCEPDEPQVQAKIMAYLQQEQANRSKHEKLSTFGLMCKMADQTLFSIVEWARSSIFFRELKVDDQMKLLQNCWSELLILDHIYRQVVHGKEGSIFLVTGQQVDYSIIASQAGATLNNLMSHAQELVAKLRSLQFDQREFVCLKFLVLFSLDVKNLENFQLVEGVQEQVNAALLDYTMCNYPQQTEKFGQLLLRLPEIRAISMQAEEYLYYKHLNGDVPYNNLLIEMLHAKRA
# [3] = biological target: Steroidogenic factor 1 (Homo sapiens) (UniProt Q13285); assay: inverse agonism at SF1 nuclear receptor – cell-based, luminescence, high throughput, counter-screen for LRH-1 inverse agonist project (AID 651614; in the data active means inhibition above about 44%;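 further: cells cotransfected with StAR promoter reporter and SF1 expression vector; 0% = vehicle on cells with receptor and 100% = vehicle on cells lacking receptor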); details: cell-based SF1 luciferase reporter, at 3.6 µM, stronger effect = higher value
# Chain of Steroidogenic factor 1 (Homo sapiens) (Q13285 whole entry, looked up, the tested form may be a part): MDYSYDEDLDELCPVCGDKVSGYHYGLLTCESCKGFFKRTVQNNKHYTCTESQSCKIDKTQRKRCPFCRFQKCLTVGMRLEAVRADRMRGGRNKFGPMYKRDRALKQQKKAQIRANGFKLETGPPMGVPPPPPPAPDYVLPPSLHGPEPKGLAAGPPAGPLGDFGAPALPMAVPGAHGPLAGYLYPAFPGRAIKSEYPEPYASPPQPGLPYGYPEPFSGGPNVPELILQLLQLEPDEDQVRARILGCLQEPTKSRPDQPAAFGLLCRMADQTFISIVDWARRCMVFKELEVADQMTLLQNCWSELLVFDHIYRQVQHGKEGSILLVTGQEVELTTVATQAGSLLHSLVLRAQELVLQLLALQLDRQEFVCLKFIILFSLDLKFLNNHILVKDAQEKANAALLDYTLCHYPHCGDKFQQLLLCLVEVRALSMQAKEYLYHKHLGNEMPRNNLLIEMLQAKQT
# [4] = compounds suppressing VP16-driven luciferase signal – cell-based, luminescence, high throughput, counter-screen for LRH-1 inverse agonist project (AID 651615); details: Gal4-VP16 luciferase reporter cells, at 3.6 µM, stronger effect = higher value
Structure (SMILES),inhibition [1],inhibition [2],inhibition [3],inhibition [4]
COc1ccc(NC(=O)COc2ccc(N(C)S(=O)(=O)c3ccc(Cl)cc3)cc2)cc1OC,18.5%,67.1% (active),51.7% (active),51.1% (active)
COc1ccc(NC(=O)c2cc(-c3cc(F)ccc3OC)n[nH]2)cc1OC,28.8% (active),43.6% (active),49.4% (active),52% (active)
COc1ccc(NC(=O)COC(=O)Cc2c[nH]c3ccccc23)cc1Cl,18.2%,40.9%,42.5%,-6.87%
COc1cc2c(cc1OC)CN(C(=O)CN1C(=O)NC3(CCC(C)CC3)C1=O)CC2 (configuration not stated),11.1%,46% (active),46.4% (active),7.61%
CCc1ccc2oc(C(=O)NCc3ccncc3)c(C)c2c1,-4.67%,53.2% (active),61% (active),6.18%
CCOc1ccc(CCNC(=O)COC(=O)COc2ccc(Br)cc2)cc1OCC,4.03%,49.1% (active),56.3% (active),4.38%
C#Cc1cccc(Nc2nc(NC(C)C)nc3ccsc23)c1,17.7%,63.6% (active),60.9% (active),20.3%
O=C(CSc1n[nH]c(-c2ccccn2)n1)Nc1ccc(Cl)cc1,36.3% (active),70% (active),67.1% (active),41.4% (active)
CC(=O)N1CCN(c2ccc(Oc3ccc([N+](=O)[O-])c(C(F)(F)F)c3)cc2)CC1,30.3% (active),68.3% (active),72.9% (active),57.5% (active)
O=C(CSc1n[nH]c(-c2ccccc2)n1)Nc1ccc(F)cc1F,5.84%,58.4% (active),50.4% (active),3.19%
Cc1ccc(NC(=O)CSc2sc3c(O)cc(=O)[nH]c3c2C#N)c(F)c1,7.65%,57.1% (active),41.9%,-9.48%
c1ccc(Oc2nc(-c3cccnc3)nc3ccccc23)cc1,10.6%,57.3% (active),53.3% (active),1.32%
CCC(=O)N1CCN(c2ccc(NC(=O)c3ccc([N+](=O)[O-])o3)cc2Cl)CC1,13%,56.2% (active),58.2% (active),-21.9%
CCc1c(O)nc(SCC(=O)Nc2ccc(OC)cc2)n(C2CCCCC2)c1=O,13.3%,55.5% (active),51.4% (active),5.01%
C#Cc1cc(N2CCN(C(=O)c3ccoc3)CC2)n2nc(-c3cccc(Cl)c3)cc2n1,49% (active),55.6% (active),62.4% (active),23.7%
c1ccc(C2=Nn3c(nnc3-c3n[nH]c4c3CCC4)SC2)cc1,47.6% (active),50.8% (active),40.7%,-147%
O=[N+]([O-])c1ccc(N2CCCC2)nc1N1CCCC1,11.1%,59.7% (active),56.1% (active),-3.67%
CC(=O)Nc1cc(-c2cccc(NS(C)(=O)=O)c2)cn2c(-c3ccccc3)cnc12,28% (active),40.4%,34.3%,-8.63%
CC(=O)c1ccc(-c2cnc3c(NC=O)cc(-c4ccc(S(C)(=O)=O)cc4)cn23)cc1,31.7% (active),74.8% (active),70.3% (active),-0.51%
CCCc1nnc(SCC(=O)Nc2ccc(OC)cc2)o1,5.23%,42.6% (active),45% (active),-8.5%
O=C(COc1ccc(S(=O)(=O)N2CCCC2)cc1Cl)NCc1ccc2c(c1)OCO2,26.1%,34%,32.6%,2.14%
O=C(Cc1ccc(Cl)cc1Cl)Nc1ccncc1,16.2%,76.1% (active),72.9% (active),48.6% (active)
Cc1cc(C(=O)NC2CCCc3c2cnn3-c2cccc(C)c2C)n(C)n1 (configuration not stated),33.4% (active),68.2% (active),58.4% (active),59.1% (active)
CN(C)c1nnnn1-c1cccc(Oc2ncc(C(F)(F)F)cc2Cl)c1,8.18%,38.6%,38.3%,-5.85%
CC(Nc1ncnc2ccccc12)c1ccccc1 (configuration not stated),20.9%,60.2% (active),67.9% (active),53.7% (active)
COc1ccccc1N1CCN(C(=O)CSc2nc3ccccc3o2)CC1,-10.2%,30.2%,35.1%,-19.8%
N#CC1=C(N2CCOCC2)/C(=C\c2ccccc2)CC1,14.8%,51.9% (active),46.6% (active),8.41%

Structure (SMILES),inhibition [1],inhibition [2],inhibition [3],inhibition [4]
Cc1cc(OCC(=O)Nc2cccnc2)c2c(C)c(C)c(=O)oc2c1,10.8%,63.2% (active),52.8% (active),-34.7%
Cc1c(C(=O)Nc2ccc(Cc3ccncc3)cc2)cccc1[N+](=O)[O-],-10.9%,56.2% (active),49.9% (active),19.6%
CCCCNC(=O)CSc1nc2ccc(NC(=O)CSc3nnc(COc4ccccc4C)n3C)cc2s1,2.43%,61.2% (active),61.3% (active),-5.17%
COC(=O)C1(C)Nc2ccccc2C(=O)N1c1ccccc1C (configuration not stated),2.27%,16%,0.53%,7.07%
CCCCCCCN(C(=O)CCl)c1ccccc1C,21%,49.9% (active),42.9% (active),-8.25%
O=C(COC(=O)CCN1C(=O)C2CC=CCC2C1=O)NCCc1ccc(F)cc1 (configuration not stated),7.75%,63.2% (active),55% (active),-1.34%
C[n+]1c2cc(N)ccc2cc2ccc(N)cc21,34.8% (active) and 28.5% (active),109% (active) and 105% (active),79.5% (active) and 66.7% (active),95.3% (active) and 92.1% (active)
COC(=O)c1c(NC(=O)c2ccco2)sc2c1CCN(C(C)=O)C2,20%,54.4% (active),44.7% (active),-41%
O=C(Nc1nc2ccc(F)cc2s1)c1ccc([N+](=O)[O-])o1,-101%,0.34%,10%,-93.2%
O=C(Nc1ccc(N2CCN(C(=O)c3ccccc3)CC2)cc1)c1ccc([N+](=O)[O-])o1,22.4%,64.8% (active),66.6% (active),-9.49%
Cc1ccc(NC(=O)CCl)c(C)c1,35% (active),59.3% (active),63.2% (active),-43.6%
Cc1ccc(C(=O)Nc2sc3c(c2C(=O)O)CCCCC3)o1,12.2%,34.3%,69.9% (active),45.4% (active)
C/C=C/c1ccc(OCCOc2ccc(C=O)cc2OC)c(OC)c1,11.4%,44.7% (active),35.4%,2.21%
CCc1ccccc1NC(=O)CSc1nc2n[nH]c(C)c2c(=N)n1-c1cccc(OC)c1,16.7%,38.2%,19.4%,-17.4%
O=C(O)c1c[nH]c2c([N+](=O)[O-])cccc2c1=O,10.4%,35.2%,29.6%,5.89%
CCOCC(=O)Nc1ccc([N+](=O)[O-])cc1C,9%,59.1% (active),57.7% (active),4.94%
COc1ccc(NC(=O)/C(Cl)=C(/Cl)S(=O)Cc2ccc(Cl)cc2)cn1 (configuration not stated),58% (active),91.7% (active),84.6% (active),89.5% (active)
CCOc1ccc(NC(=O)CSc2nncc(=O)n2N)cc1,12.1%,64.5% (active),43.6% (active),-9.32%
O=C(CN1CCN(c2ncccn2)CC1)N1CCCc2c1c(=O)oc1ccc(O)cc21,13%,62.6% (active),53.6% (active),-33.2%
CC(=O)N1CCN(c2cc(N3CCCC3)c(F)cc2[N+](=O)[O-])CC1,2.68%,57.4% (active),48.7% (active),-0.47%
COc1cccc(-c2cnc3c(NC=O)cc(-c4ccc(S(C)(=O)=O)cc4)cn23)c1,30.2% (active),61.5% (active),52.4% (active),-0.78%
CC(=O)Oc1ccc2oc(=O)c3c(c2c1)CCCN3C(=O)CN1CCN(c2ncccn2)CC1,12.8%,58% (active),66.4% (active),-13.8%
Cc1ccc(NC(=O)Cc2nnc(SCC(=O)Nc3ccc(N4CCOCC4)cc3)n2C)cc1,6.95%,59.7% (active),51.9% (active),12%
COc1ccc(NC(=O)COC(=O)c2cc(S(=O)(=O)N3CCCC3)ccc2O)cc1,4.86%,52% (active),46.3% (active),0.43%
N#Cc1cc([N+](=O)[O-])ccc1NC(=O)COC(=O)C1CCC(=O)N1 (configuration not stated),15.6%,53.7% (active),48.9% (active),-3.83%
O=C(CSc1nc2ccccc2c(=O)n1-c1ccc(F)cc1)Nc1ccc(N2CCOCC2)cc1,2.2%,29.5%,25.7%,6.2%
